A selection: hits, their analogues and other compounds. The true share with any hit is near 1.6%.
ABCB6 inh 2 = blocks the human ABCB6 transporter; Q9NP58; K562-ABCB6 porphyrin accumulation, flow cytometry, 1 h; stronger effect = lower value; fluorescence ratio to DMSO, % at 10 µM; 360,000 compounds, 0.19% hits; AID 602162;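 active = fluorescence ratio to DMSO below 75%, the collection mean minus 3 SD; inconclusive = too few cells collected in the well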;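 note: signal is porphyrin accumulated inside mitochondria; 100% equals median channel fluorescence of DMSO control wells; lower ratio means ABCB6 inhibition with less porphyrin fluorescence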
Vif inh = HIV Vif inhibition. inhibition, % at 7.49 µM. 340,000 compounds, 0.35% hits. HEK293T cells, Vif self-association by quenched fluorescence, imaging, 24 h; in the data active = inhibition above about 50%, passing the limit was not always enough; inconclusive = no clear call, values can overlap the other calls; inactive = below about 31%
RAD54 branch = RAD54 (human) branch migration inhibition. RAD54 Holliday junction branch migration, FAM/BHQ fluorescence. Q92698. 360,000 compounds, 0.14% hits. inhibition, % at 10.4 µM;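 active = mean normalized replicate activity at least 40 and at least half of replicates scoring 40 or more; inconclusive = only one of the two criteria met; inactive = mean below 40 and under half of replicates reaching 40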;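 note: 0% = median of neutral control wells and 100% = median of positive control wells; inhibitors cause a drop in the FAM fluorescence signal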
Myeloid diff MLP = myeloid differentiation induction | calls only at 10 µM | ER-HoxA9 myeloid progenitors, lysozyme-GFP differentiation, flow cytometry | AID 624256 | 360,000 compounds, 1% hits;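 active = normalized GFP-positive differentiation at or above the plate's own cutoff, the solvent-only control mean plus 3 SD; inconclusive = no clear call, values can overlap the other calls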;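 note: cells exposed to compound for four days before flow analysis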
Glyco luc inh = N-linked glycosylation inhibition; D54 ERlucT glycosylation luciferase reporter, 24 h; percent of 100 nM tunicamycin response; reporter increase, % at 12.5 µM; 360,000 compounds, 0.23% hits;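 active = mean luciferase reporter signal, scaled so untreated is 0 and the glycosylation-blocking control 100, at or above a set limit in every replicate; inconclusive = mean reaches the limit but not every replicate does; inactive = mean below the limit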;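 note: luciferase carries N-glycosylation sites so blocking glycosylation raises the light; 0% = median of neutral control wells and 100% = median of 100 nM tunicamycin wells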
ABCB6 inh CP1 = inhibitors of human ABC transporter ABCB6. shares compounds with ABCB6 inh 2. K562-ABCB6 porphyrin accumulation, flow cytometry, 1 h; stronger effect = lower value. 700 tested, under 10 active. ratio response (% of DMSO), % at 10 µM. AID 602430;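 active = repeat-averaged ratio response below 75% of DMSO, the collection mean minus 3 SD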;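 note: median porphyrin fluorescence at 575 nm with 488 nm excitation from mitochondria; lower ratio means less porphyrin signal so ABCB6 inhibition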
Starred values were filed as active, the others as inactive.

C[C@@H]1CN([C@@H](C)CO)C(=O)c2cc(NC(=O)Nc3ccc(C(F)(F)F)cc3)ccc2O[C@@H](C)CCCCO[C@H]1CN(C)Cc1ccncc1 was read as RAD54 branch -10.
`COC(=O)c1ccc(CNC(=O)COc2ccccc2Br)o1` gave ABCB6 inh 2 32*, Vif inh 1, RAD54 branch 0, Myeloid diff MLP inactive, Glyco luc inh 2 and ABCB6 inh CP1 97.
Screening C[C@H](CO)N1C[C@H](C)[C@H](CN(C)C(=O)Nc2ccc(C(F)(F)F)cc2)Oc2ccc(NC(=O)Nc3ccc(C(F)(F)F)cc3)cc2C1=O returned RAD54 branch 6.
Cc1ccc(C)c(OCc2ccc(C(=O)N3N=C(C(F)F)CC3(O)C(F)F)o2)c1 (stereo unspecified) was read as ABCB6 inh 2 63*, Vif inh -2, Myeloid diff MLP inactive, Glyco luc inh -2 and ABCB6 inh CP1 95.
Screening CCOc1ccc2nc(NC(=O)C3=NN(c4ccccc4)C(=O)CC3)sc2c1 returned ABCB6 inh 2 74*, Vif inh 6, Myeloid diff MLP inactive, Glyco luc inh 1 and ABCB6 inh CP1 100.
CCC(=O)Nc1ccc2c(c1)C(=O)N(C)C[C@H](OC)[C@@H](C)CN(Cc1ccccc1F)[C@@H](C)CO2 was read as RAD54 branch -7.
For COc1cc2c(cc1OC)C(C)N(C(=O)CCNC(=O)c1ccccc1)CC2 (stereo unspecified) the results were ABCB6 inh 2 93, Vif inh -3, RAD54 branch 3, Myeloid diff MLP inactive and Glyco luc inh -1.
For CCNC(=O)N(C)[C@H]1C[C@H]2c3[nH]c4ccccc4c3CCN2C[C@H]1[C@H](C)O the results were ABCB6 inh 2 100, Vif inh 5, RAD54 branch 18, Myeloid diff MLP inactive and Glyco luc inh 4.
Cc1cc(C)cc(OCc2ccc(C(=O)N3N=C(C(F)F)CC3(O)C(F)F)o2)c1 (stereo unspecified) was read as ABCB6 inh 2 97, RAD54 branch 2, Myeloid diff MLP inactive, Glyco luc inh 1 and ABCB6 inh CP1 101.
`CN(CC(=O)Nc1ccc(F)cc1)C(=O)COC(=O)COc1ccc(C#N)cc1` gave ABCB6 inh 2 68*, Vif inh 10, RAD54 branch -2, Myeloid diff MLP inactive, Glyco luc inh 3 and ABCB6 inh CP1 102.
Screening FC(F)c1nc2ccccc2[nH]1 returned ABCB6 inh 2 102, Vif inh 12, Myeloid diff MLP inactive and Glyco luc inh 1.
COc1cccc(CN2CCNC(=O)C2CC(=O)NCc2cn3ccccc3n2)c1OC (stereo unspecified) was read as ABCB6 inh 2 73*, Vif inh -2, Myeloid diff MLP inactive, Glyco luc inh 2 and ABCB6 inh CP1 97.
CCOc1ccc(NC(=O)CN2CCc3ccccc3C2)cc1 was read as ABCB6 inh 2 104, Vif inh -11, RAD54 branch -7, Myeloid diff MLP inactive and Glyco luc inh 0.
`CCOC(=O)C1(N(CC)CC)Sc2cc(C)ccc2NC1=O` (stereo unspecified) gave ABCB6 inh 2 100, Vif inh 2, RAD54 branch 2, Myeloid diff MLP inactive and Glyco luc inh 11.
`Cc1ccc(S(=O)(=O)N(C)CC(=O)NCCCn2ccnc2)cc1` gave ABCB6 inh 2 61*, Vif inh 24, RAD54 branch -12, Myeloid diff MLP inactive, Glyco luc inh 0 and ABCB6 inh CP1 101.
`COCC(=O)Nc1ccc2c(c1)OC[C@@H](C)N(C(=O)Cc1cccnc1)C[C@H](C)[C@H](OC)CN(C)C2=O` gave RAD54 branch 3.
`Cc1cccc(N2CCN(C(=O)CCN3C(=O)C4C5C=CC(C5)C4C3=O)CC2C)c1` (stereo unspecified) gave ABCB6 inh 2 67*, Vif inh 5, Myeloid diff MLP inactive, Glyco luc inh 1 and ABCB6 inh CP1 96.
For CN(C)C(=O)c1cccc(-c2cnc3c(NC=O)cc(-c4cccc(C(F)(F)F)c4)cn23)c1 the results were ABCB6 inh 2 100, Vif inh -11, RAD54 branch 12, Myeloid diff MLP inactive and Glyco luc inh 11.
`CCOC(=O)c1ccc(S(=O)(=O)Nc2cc(C(C)(C)C)no2)cc1` gave ABCB6 inh 2 66*, Vif inh 15, RAD54 branch -4, Myeloid diff MLP inactive, Glyco luc inh 0 and ABCB6 inh CP1 99.
`CCOC(=O)Cc1nnc(NC(=O)C(CC)Sc2nnc3c4ccccc4n(C)c3n2)s1` (stereo unspecified) gave ABCB6 inh 2 74*, Vif inh 14, RAD54 branch 1, Myeloid diff MLP inactive, Glyco luc inh 2 and ABCB6 inh CP1 100.
Screening COC(=O)c1ccccc1NC(=O)c1noc2c1CC(C(C)(C)C)CC2 (stereo unspecified) returned ABCB6 inh 2 69*, Vif inh 18, RAD54 branch -5, Myeloid diff MLP inactive, Glyco luc inh 1 and ABCB6 inh CP1 100.
C[C@@H]1CN([C@@H](C)CO)S(=O)(=O)c2ccc(-c3cccc(C(=O)N(C)C)c3)cc2O[C@H]1CN(C)C(=O)Cc1ccccn1 was read as RAD54 branch 1.
`C(=C\c1nccc2c1[nH]c1ccccc12)/c1ccccc1` gave ABCB6 inh 2 87, Vif inh -13, Myeloid diff MLP inactive and Glyco luc inh 18.
For Cc1cccc(Cc2c(C)nc3c(C(=O)NCc4ccco4)cnn3c2C)c1 the results were ABCB6 inh 2 88, Vif inh -19, RAD54 branch -12, Myeloid diff MLP active, Glyco luc inh -10 and ABCB6 inh CP1 101.
For COc1cccc(C2c3c(-c4ccccc4O)n[nH]c3C(=O)N2Cc2ccco2)c1 (stereo unspecified) the results were ABCB6 inh 2 103, Vif inh 0, RAD54 branch 11, Myeloid diff MLP inactive and Glyco luc inh -2.
COC(=O)c1c(NC(=O)CSc2nnnn2-c2ccccc2)sc2c1CCC(C)C2 (stereo unspecified) was read as ABCB6 inh 2 101, Vif inh 3, Myeloid diff MLP inactive and Glyco luc inh 1.
For CCC(=O)Nc1ccc2c(c1)OC[C@@H](C)N(Cc1ccncc1)C[C@H](C)[C@H](OC)CN(C)C2=O the results were RAD54 branch 1.
`Cc1ccc2nc(CSc3nnc(Cc4cccs4)n3C3CCCCC3)cc(=O)n2c1` gave ABCB6 inh 2 66*, Vif inh -8, RAD54 branch 6, Myeloid diff MLP inactive, Glyco luc inh 1 and ABCB6 inh CP1 102.
For CCn1nc(C)c(Br)c1-c1nc(-c2cccc(C)c2)no1 the results were ABCB6 inh 2 100, Vif inh 3, RAD54 branch -7, Myeloid diff MLP inactive and Glyco luc inh 0.
O=C(O)COCC(=O)N1CCCN(c2nccc(C(F)(F)F)n2)CC1 was read as ABCB6 inh 2 50*, Vif inh -10, RAD54 branch -4, Myeloid diff MLP inactive, Glyco luc inh 3 and ABCB6 inh CP1 102.

From PubChem BioAssay
